Screening results from PubChem BioAssay.
Sampled rows, rich in hits. Any-hit rate of the full collection: about 8%.
Marburg entry inh: blocks Marburg virus binding to or entry into cells. Marburg virus pseudotyped entry inhibition, cell reporter. Potency, µM (doses to about 37.8 µM), without a hit: top-dose activity change, negative = inhibition, usual class: inhibitors. hit rate 1.8% among 300,000. AID 540276; calls by dose curve; tested in HEK293 cells; also: potency is read from the fitted curve at half-maximal effect; % is scaled to controls: 0 for no effect and ±100 for the full control effect
SARS PLP yeast: SARS-CoV PLP inhibition in yeast; S. cerevisiae expressing SARS-CoV PLpro, growth rescue; Potency, µM (titrated, usually from 32.9 µM), inactives show at the top dose activity, positive = growth rescue, most hits filed as activators; hit rate 0.19% among 330,000; AID 485353; calls by dose curve; also: potency is read from the fitted curve at half-maximal effect; 0% is about no effect; nearly all actives have a fitted effect of over 55% in size
HCV inh: inhibitors of hepatitis C virus infection; Potency, µM (top dose mostly 41.8 µM), inactives show at the top dose activity change, negative = inhibition, actives largely listed as inhibitors; Huh7.5.1 HCVcc-Cre infection, luciferase reporter, 44 h; AID 651820; hit rate 3.4% among 340,000; active = well fitted inhibition curve with a large enough effect; inconclusive = small, poorly fitted or top-dose-only effect, or another doubt; inactive = no such curve, though single readings can be large or run the other way; also: potency is read from the fitted curve at half-maximal effect; % is scaled to controls: 0 for no effect and ±100 for the full control effect
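Cells (1,000/well) were plated 4 h before compound, then infected with HCVcc-Cre virus (~0.5 moi). After 44 h further culture, infection was read as luciferase luminescence following a 15 min substrate incubation at room temperature.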
FMDV antiviral: antivirals against foot and mouth disease virus; FMDV antiviral cell-based qHTS; Potency, µM (titrated, usually from 57.9 µM), inactives show at the highest dose activity change, negative = inhibition, most hits filed as inhibitors; hit rate 1.2% among 410,000; AID 1159524; calls by dose curve; tested in HEK293T cells; also: read-out not given here; potency is read from the fitted curve at half-maximal effect; % is scaled to controls: 0 for no effect and ±100 for the full control effect; nearly all actives have a fitted effect of over 45% in size
HCMV antiviral: blocks human cytomegalovirus replication. hit rate 4.5% among 410,000. AID 1259415. HFF cells, HCMV-luciferase reporter, 72 h; active compounds read low. activity change, negative = inhibition, % at 57.5 µM; in the data active = activity change below about -60%; inconclusive = no clear call, values can overlap the other calls; inactive = above about -39%; also: % is scaled to controls: 0 for no effect and ±100 for the full control effect
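Steps: HFFs plated, 16 h 37C; compounds added; HCMV-luciferase added to MOI 1 PFU/cell; 72 h 37C; OneGlo reagent, 5 min room temperature; luminescence read, normalized to controls.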
Lassa entry inh: blocks Lassa virus binding to or entry into cells; Potency, µM (top dose mostly 37.9 µM), for the others: top-dose activity change, negative = inhibition, actives largely listed as inhibitors; hit rate 1.2% among 300,000; Lassa virus pseudotype entry inhibition, cell reporter; calls by dose curve; tested in HEK293 cells; also: potency is read from the fitted curve at half-maximal effect; % is scaled to controls: 0 for no effect and ±100 for the full control effect; nearly all actives have a fitted effect of over 50% in size
Active calls of the source: *; ? = inconclusive; · = no result given; ! = not confirmed by another sample; [ ] = another dose, or the depositor's remark.

SMILES | Marburg entry inh | SARS PLP yeast | HCV inh | FMDV antiviral | HCMV antiviral | Lassa entry inh
COc1ccc(NC2=C(NC(C)=O)C(=O)c3ccccc3C2=O)cc1 | ? | 3% | ? | 0% | -67* | ?
CC1CC(C)CN(CC(=O)N2CCCc3c2c(=O)oc2ccc(OCc4ccccc4)cc32)C1 (stereo not given) | 10µM* | 4% | 11µM* | ? | -7 | ?
Cn1c(-c2csc(-c3cccc(C(F)(F)F)c3)n2)n[nH]c1=S | 14% | 1% | 8% | 8% | -84* | 15%
Cc1cc(C)c2c(=O)cc(C(=O)Nc3ccc(S(=O)(=O)Nc4onc(C)c4C)cc3)oc2c1 | 2%[46.1 µM] | · | · | -13% | -29 | 35%[46.1 µM]
CCOC(=O)c1cccc(NS(=O)(=O)c2ccc(-c3coc(C)n3)cc2)c1 | · | · | · | 28% | 19 | -11%[46.1 µM]
O=C1NN(c2ccc(F)c(Cl)c2)C(=O)/C1=C\c1cccc(OC(=O)c2cccs2)c1 | 11% | 12% | 4% | 28µM* | 141 | 1%
Cn1c(C(=O)NCc2ccc(F)cc2)cc2cc(S(=O)(=O)N3CCCCC3)ccc21 | · | · | · | -35% | ? | -2%[46.1 µM]
CCN(C(=O)c1c(C)oc2ncnc(N3CCCCC3)c12)c1cc(C)ccc1C | · | · | · | -23% | 3 | 21%[46.1 µM]
CCN(CC)c1ccc(NC(=O)Cn2nc(C)n3cccc3c2=O)c(C)c1 | ? | · | · | -16% | -1 | -4%[46.1 µM]
Cc1sc(NC(=O)CCl)c(C(=O)c2ccccc2)c1C | 2% | -16% | ? | ? | -23 | ?
CC(=NNC(=S)N1CC2CCC(CC2)C1)c1nccs1 | ? | · | ? | -11% | -63* | ?
O=C(NC1CCCCC1)c1ccccc1NC(=S)NC(=O)C1CCC1 | ? | 24% | 3% | -18% | -62* | 3%
CNC(CC(=O)c1ccc([N+](=O)[O-])cc1)C(Cl)(Cl)Cl (stereo not given) | ? | -107% | 9% | 32µM* | · | ?
CCCc1cc(=O)oc2c3c(c4c(c12)OC(C)(C)C=C4)OC(C)C(C)C3O (stereo not given) | · | -4% | 10µM* | -1% | -77* | ·
O=C1NC(=Nc2ccc(Cl)cc2)/C(=C/c2ccco2)S1 | ? | -4% | ? | 48% | -80* | 0%
CC(C)C(NC(=O)c1ccccn1)c1nnc2n1CCN(Cc1ccc3ccccc3c1)CC2 (stereo not given) | · | · | · | -20% | · | ·
Cc1ccc(-n2nnnc2SCC(=O)c2cc(C)n(CC3CCCO3)c2C)cc1 (stereo not given) | 4% | -2% | -14% | · | -26 | ?
COc1cccc(OC)c1CN1CCC2(CCC(CNC(=O)c3ccccc3)O2)CC1 (stereo not given) | · | · | · | -11% | · | ·
COc1ccc(/C=N/NC(=O)c2nc(-c3ccccc3)cc(-c3ccccc3)n2)cc1O | 18µM* | 5% | ? | -10% | 27 | ?
COc1cc(-c2cccc(Cl)c2)cc2c1OCCN(C(=O)CCn1ccc(C)n1)C2 | · | · | · | -15% | · | ·
CCOc1ccc(CNC(=O)CCS(=O)(=O)c2cc3c4c(c2)CCN4C(=O)CC3)cc1 | · | · | · | -2% | -4 | -12%[46.1 µM]
Fc1cccc(Cc2noc(CN3CCN(C4CCc5ccccc5C4)CC3)n2)c1 (stereo not given) | 13%[46.1 µM] | -1% | 6% | -29% | 0 | 9%
COc1cc(OC)c2cc(C(=O)N/N=C/c3ccccc3O)[nH]c2c1 | · | 1% | 8.9µM* | -16% | -96* | ·
Oc1ccc(Br)cc1-c1ccnn1-c1ccccc1 | 8.9µM* | -1% | ? | ? | 8 | -9%
CC1CCN(S(=O)(=O)c2ccc3c(c2)c(=O)c(C(=O)NC(C)c2ccccc2)cn3C)CC1 (stereo not given) | 4%[46.1 µM] | · | · | -15% | -10 | 18%[46.1 µM]
SMILES | Marburg entry inh | SARS PLP yeast | HCV inh | FMDV antiviral | HCMV antiviral | Lassa entry inh
COC(=O)c1c(-c2ccc(Br)cc2)csc1NC(=O)Cc1ccc(OC)c(OC)c1 | -20% | -9% | ? | ? | ? | 2%
CC(=O)N1c2ccccc2C(C)(c2ccc(C)cc2)CC1(C)C (stereo not given) | -28%[46.1 µM] | · | · | ? | 1 | 21%[46.1 µM]
Cc1ccc(Cn2c(=O)n(CC3CCC(C(=O)N4CCC(C)CC4)CC3)c(=O)c3sccc32)cc1 (stereo not given) | · | · | · | ? | 1 | 4%[46.1 µM]
COc1ccccc1C(CNC(=S)NCc1ccccc1)N1CCCC1 (stereo not given) | 5.6µM* | 1% | -19% | -5% | -72* | 0%[46.1 µM]
Cc1cc(-n2c(C)cc(C(=O)COc3ccc(F)c(F)c3)c2C)no1 | · | 1% | 10µM* | 44% | · | ·
CCNc1ncc2nc(-c3ccccc3)c(=O)n(Cc3cccc(OC)c3)c2n1 | · | · | · | -7% | · | ·
CC(C)C(=O)N1CCN(c2ccc(NC(=O)c3ccc([N+](=O)[O-])o3)cc2Cl)CC1 | ? | -2% | 10µM* | 25µM* | -100* | ?
S=C(c1cn(CCOc2cccc3ccccc23)c2ccccc12)N1CCCC1 | -21% | 18% | ? | ? | -77* | -17%
CCCc1cc(=O)oc2c3c(ccc12)OCN(Cc1ccc(OC)cc1)C3 | · | · | · | 0% | -29 | 5%[46.1 µM]
CC(=O)Nc1ccc(S(=O)(=O)N2CCN(CC(O)COc3ccc4ccccc4c3)CC2)cc1 (stereo not given) | 6% | -2% | -5% | -94% | -87* | -26%[14.3 µM]
CC[C@@]1(c2ccccc2OC)ON(c2ccccc2C(F)(F)F)C1=O | · | -1% | ? | 32µM* | ? | ·
COc1ccc(OCCOC(=O)c2cc(S(=O)(=O)N3CCOCC3)c(Cl)cc2Cl)cc1 | -22% | -11% | ? | 40µM* | -12 | 7%
CN(C)CCNC(=O)c1cccc(-c2cnc3c(NC=O)cc(-c4cc(F)c(F)c(F)c4)cn23)c1 | · | · | · | -6% | -76* | ·
CCOc1ccc(CNC(=O)c2ccc3oc(=O)n(Cc4ccccc4)c3c2)cc1 | · | · | · | ? | -16 | 5µM*
O=C1C2C3C=CC(C3)C2C(=O)N1c1ccc(Cc2ccncc2)cc1 (stereo not given) | ? | -1% | -28% | -24% | -67* | -20%
S=C(NCc1cccs1)Nc1cccc(Cl)c1 | 1% | -17% | -16% | 33% | -69* | -12%
CC(=O)Nc1nc2c(s1)CCc1ccccc1-2 | · | -1% | ? | 23% | 0 | ·
O=C(NCc1cccc(Cl)c1)c1oc(=O)c2ccccc2c1-c1ccccc1 | -13%[46.1 µM] | · | · | -12% | -69* | -16%[46.1 µM]
CCCC(=O)OCCNc1cc(SCCC(=O)OC)c2nonc2c1[N+](=O)[O-] | ? | -37% | 28% | -14% | 12 | 9%
COc1cccc(CNCc2ccc(OC)c3ccccc23)c1OC | ? | 1% | ? | -15% | 19 | ?
CCN(CC)c1ccc(NC(=O)COc2ccc(-n3cnnn3)cc2)cc1 | -20%[46.1 µM] | -2% | 22µM* | 0% | -21 | -3%[46.1 µM]
Cn1nnnc1Sc1ncnc2scc(Br)c12 | · | -2% | · | 22µM* | -97* | ·
NC1=NC(=O)/C(=C\c2ccc(O)c([N+](=O)[O-])c2)S1 | 6% | 0% | -4% | 5% | -30 | 10%
